# Screening data: PubChem, National Center for Advancing Translational Sciences (NCATS)
# pAkt inh: inhibitors of Akt phosphorylation. 360,000 compounds, 0.32% hits. Neuro2A IGF-stimulated pAkt S473 HTRF, 20 min; active compounds read low. AID 651550. activity change, % for hits at 50 µM; in the data active = activity change below about -80%; inconclusive = mostly about -51% to -80%
#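 Single-point screen (50 µM final compound) in Neuro2A cells stimulated 20 min with 6 nM IGF at 37 deg C. After lysis, Ser473-phosphorylated Akt read by HTRF (ex 330 nm, em 615/665 nm) as the 665/615 ratio.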
# Vif-A3G inh: inhibitors of Vif-APOBEC3G interaction. Q9HC16. HeLa A3G-eYFP + Vif (tagged APOBEC3G with the HIV-1 protein that degrades it), YFP fluorescence, overnight. Potency, µM (doses to about 46.1 µM), hits mostly inhibitors. 410,000 compounds, 0.076% hits; also: nearly all actives have a fitted effect of over 60% in size
# Target sequence (Q9HC16 whole entry, looked up): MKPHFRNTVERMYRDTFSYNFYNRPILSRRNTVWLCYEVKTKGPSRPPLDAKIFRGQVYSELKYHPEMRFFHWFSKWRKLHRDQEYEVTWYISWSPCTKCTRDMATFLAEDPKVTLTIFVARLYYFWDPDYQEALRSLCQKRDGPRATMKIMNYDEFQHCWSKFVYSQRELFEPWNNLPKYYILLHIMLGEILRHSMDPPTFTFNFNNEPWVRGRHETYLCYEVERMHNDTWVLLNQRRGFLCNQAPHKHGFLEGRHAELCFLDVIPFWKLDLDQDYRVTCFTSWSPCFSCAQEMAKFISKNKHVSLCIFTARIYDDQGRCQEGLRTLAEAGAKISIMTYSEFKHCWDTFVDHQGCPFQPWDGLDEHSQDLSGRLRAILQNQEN
#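 Read-out is eYFP fluorescence (Ex 488/Em 500-530) from Vif-expressing HeLa A3G-eYFP cells; more signal means A3G escaped Vif-mediated degradation. Cells plated overnight, compound pinned in, incubated overnight at 37 deg C.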
# ASM inhibitor: inhibitors of human secretory acid sphingomyelinase; P17405; placental ASM, HMU-PC fluorogenic substrate, 60 min; Potency, µM (top dose mostly 57.5 µM), hits mostly inhibitors; 340,000 compounds, 0.006% hits; AID 504937
#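 Human placenta-derived ASM enzyme was preincubated with compound for 10 minutes at room temperature, then given fluorogenic substrate HMU-PC0 (9 uM final) for 60 minutes at 37 °C; a pH 10 stop preceded fluorescence reading at Ex 386/Em 447 nm.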
# 12-LOX inh: blocks human arachidonate 12S-lipoxygenase; purified 12hLO, xylenol orange hydroperoxide absorbance; Potency, µM (highest dose often 108 µM), hits mostly inhibitors; 580,000 compounds, 1.1% hits
#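 Purified human 12hLO at 150 nM in 25 mM Hepes, 0.01% Triton X-100, pH 7.0, preincubated 15 min at room temperature with compound. Reaction started with 40 uM arachidonic acid, 30 min at room temperature. Hydroperoxide measured by Fe-xylenol orange, 573/405 nm absorbance ratio.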
# Vif-APOBEC3F blk: blocks the Vif interaction with APOBEC3F | HeLa A3F-eYFP + Vif (tagged APOBEC3F with the HIV-1 protein that degrades it), YFP fluorescence increase | Potency, µM (series often up to 46.1 µM) | 390,000 compounds, 0.2% hits | AID 602313; also: nearly all actives have a fitted effect of over 65% in size
#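 HeLa cells stably expressing Vif plus C-terminally eYFP-tagged A3F were seeded, incubated overnight at 37 deg C, dosed with compound, incubated overnight again at 37 deg C. Yellow fluorescence (Ex 488/Em 500-530) reported blocked Vif-mediated A3F-eYFP degradation.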
# PTAP TSG101 blk: blocks PTAP/TSG101 interaction to inhibit HIV-1 budding | Potency, µM (series often up to 115 µM), usual class: inhibitors | Q99816 | Fluorescence polarization, FITC-PTAP peptide / Tsg101 binding | 340,000 tested, under 10 active; active = well fitted inhibition curve with a large enough effect in the main read-out, with a control signal flat, not every such curve was filed as active; inconclusive = small, poorly fitted or top-dose-only effect, or effect the other way, or a change in a side signal; inactive = no such curve, though single readings can be large or run the other way
#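 Tsg101 binding domain (10 uM final) was mixed with compound and a FITC-labeled PTAP peptide (50 nM final) in HEPES pH 7.5 buffer with NaCl, Tween 20, EDTA and TCEP; fluorescence polarization was read after 20 min at r.t.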
# Numbers stand for hits; 0 = inactive; ? = inconclusive; - = no result shown; ! = not confirmed by another sample. Most compounds without a hit are left out; they make up all but 1.4% or so of the library. Unless noted, calls follow the shape of the dose curve; as a rule, active = well fitted curve in the direction sought with a large enough effect; inconclusive = small, poorly fitted or top-dose-only effect, or another doubt; inactive = no such curve, though single readings can be large; an effect the other way counts as inactive or inconclusive.
SMILES,pAkt inh,Vif-A3G inh,ASM inhibitor,12-LOX inh,Vif-APOBEC3F blk,PTAP TSG101 blk
COC(=O)C1=C(CCc2ccccc2)NC(=O)NC1c1ccc(Cl)cc1 (stereo unspecified),0,0,0,35µM,0,0
Cc1ccccc1-c1cc(C(=O)NCc2cccc(Br)c2)n(CC2CC(c3cccnc3)=NO2)n1 (stereo unspecified),0,0,0,40µM,0,0
CCc1ccc(OCC(=O)Nc2c(C)ccc3nsnc23)cc1,-,-,-,0,-,-
COc1ccccc1C1CC(=O)Oc2cc(C)c(Cl)cc21 (stereo unspecified),0,0,0,39.8µM,0,0
COc1ccc(C(=O)NC(=S)Nc2cccc(S(=O)(=O)N3CCOCC3)c2)cc1,0,?,0,28.2µM,0,0
CCC(C)(C(=O)NC1CCCCC1)N(C(=O)CNC(C)=O)c1c(C)n(C)n(-c2ccccc2)c1=O (stereo unspecified),-131%,0,0,0,0,0
CCOC(=O)N1CCN(/C=C(\C#N)c2nc3ccccc3s2)CC1,0,22µM,0,0,25µM,?
S=C1NC[C@H](c2ccccc2)N1CCCCC1CCCCC1,0,0,0,35.5µM,0,0
CCCOc1ccc(C2=NNC(c3cccs3)=Nc3ccc(OC)cc32)cc1,-125%,0,0,0,0,0
N#C/C(=N\Nc1ccc(Cl)cc1)C(=O)c1ccccc1,0,0,?,?,0,0
O=C(NCc1nc2ccccc2[nH]1)c1cccc(Cl)c1,-,0,-,0,0,-
Cc1ccc(-c2csc(Nc3ccc(S(N)(=O)=O)cc3)n2)cc1C,-,-,-,44.7µM,-,-
Cc1[nH]c2ccc(F)cc2c1CC(=O)NCC(c1ccccc1)N1CCCC1 (stereo unspecified),-,-,-,0,-,-
CN(C)/C=C/C(=O)c1ccc(Br)s1,0,0,0,40µM,0,0
COc1ccc(C(C)=O)cc1CN(C)CC12CC3CC(CC(C3)C1)C2,-,-,-,0,-,-
CC1CCCN(CCCOc2ccc(Br)cc2Cl)C1 (stereo unspecified),0,0,0,1.1µM,0,0
COc1ccc(Cl)cc1NC(=S)N(Cc1ccc(C(=O)O)cc1)Cc1ccc(OC)c(OC)c1,0,0,0,0,0,0
c1cncc(-c2cc(NCc3cccs3)ncn2)c1,-,-,-,40µM,-,-
COc1ccccc1/C=C/C=C1N=C(/C=C/c2ccc(Cl)cc2)OC/1=O,0,0,0,?,0,0
CCOC(=O)COc1ccc2c(=O)c(-c3ccc(OC)cc3)coc2c1,-,-,-,0,-,-
COc1ccc(C2C(C#N)=C(N)Oc3cc(C)n(Cc4ccncc4)c(=O)c32)cc1 (stereo unspecified),0,0,0,0,0,0
CC(C)CC1CCCCC1OC(=O)C[N+]1(C)CCCCC1 (stereo unspecified),0,0,0,?,0,0
Cc1cc2nc(SCC(=O)Nc3nonc3C)c3c(c2cc1C)CCCC3,-91.4%,0,0,0,0,0
CCOC(=O)c1cc(C(O)(C(=O)OC)C(F)(F)F)c(N)o1 (stereo unspecified),-,-,-,0,-,-
Cc1cccc(OCC(=O)N2CCC3(CC2)NC(=O)N(c2ccc(F)cc2)N3)c1,-,-,-,4.5µM,-,-
SMILES,pAkt inh,Vif-A3G inh,ASM inhibitor,12-LOX inh,Vif-APOBEC3F blk,PTAP TSG101 blk
COc1ccc(-c2noc([C@@H]3C[C@@H](O)CN3Cc3ccc(CO)o3)n2)cc1,-,-,-,45µM,-,-
CCOc1cccc(C(=O)N(Cc2ccc(F)cc2)c2ccccn2)c1,-,-,-,0,-,-
Brc1ccc(-c2nc(N3CCN(c4ccccc4)CC3)c3ccccc3n2)cc1,-,0,-,0,0,-
CC(=O)Nc1cc(NC(=O)C2(C)CC2(Cl)Cl)ccc1C (stereo unspecified),-,-,-,0,-,-
COc1ccc2ccccc2c1CN1CCCC(CO)C1 (stereo unspecified),-112%,0,0,0,0,0
CCCCOC(=O)c1cccc(NC(=O)CC)c1,-112%,0,0,0,0,0
COc1cccc(CN2Cc3cc(NC(=O)c4cccc(OC)c4)ccc3OCC2=O)c1,-,-,-,0,-,-
Nc1cc2nn(-c3ccccc3)nc2cc1Cl,0,0,0,5.6µM,0,0
S=c1[nH]nc(-c2ccccc2)n1/N=C/C=C/c1ccco1,0,0,0,39.8µM,0,0
CCC(=O)NC(c1ccc(C)cc1)c1cc([N+](=O)[O-])c2cccnc2c1O (stereo unspecified),0,0,0,11µM,0,0
O=C(Nc1ccc(Oc2ccccc2)cc1)c1cc2n(n1)CC(c1ccc(Cl)cc1)OC2 (stereo unspecified),-,-,-,0,-,-
CCCCS(=O)(=O)NC1=NCN(CCOC(=O)c2ccccc2)CN1,-103%,0,0,0,0,0
Oc1c(C(c2ccc(Br)cc2)N2CCOCC2)sc2nc(-c3ccco3)nn12 (stereo unspecified),-,0,-,?,0,-
Cn1ccnc1C(NC(=O)c1nn(C)c(=O)c2ccccc12)c1ccccc1 (stereo unspecified),-,-,-,0,-,-
COc1ccccc1-c1noc(CCCC(=O)Nc2ccccc2)n1,-,-,-,0,-,-
O=C(CCc1cccnc1)NCc1ccc(C(F)(F)F)cc1,-,-,-,0,-,-
Cc1oc(-c2ccc(F)cc2)cc1-c1nn2c(-c3ccoc3C)nnc2s1,-108.8%,0,0,0,0,0
CCN1C(=O)c2ccc(C(=O)Nc3ncc(C)s3)cc2C1=O,0,0,0,0,0,0
CC1(OC(=O)C2CCCC2)C(=O)C=C2C=C(c3ccsc3)N(C3CCCC3)C=C2C1=O (stereo unspecified),0,0,0,0,0,-
Cc1ccc2cc(CCl)c(Cl)nc2c1C,-,-,-,4.5µM,-,-
CN1C(=O)N(C)c2ccc(C=O)c3cccc1c23,0,0,0,0,11µM,0
CCCOc1cc(N(CC)CC)ccc1/C=C(/C#N)c1nc2ccc(C)cc2[nH]1,0,?,?,?,3.2µM,?
CCOc1ccccc1C(=O)Nc1c(C(=O)N2CCN(C)CC2)oc2ccccc12,-,-,-,0,-,-
Cc1nc(/N=C(\N)NC(=O)Cc2ccccc2)nc2ccccc12,-,-,-,0,-,-
CCc1nc(SCC(=O)Nc2ccccc2C(=O)OC)c2oc3ccccc3c2n1,-,-,-,0,-,-
